In the first assay the target is NEFH. Put plainly: pooled miR-30 sensor sort-seq; sequence = guide strand. As to conditions: shRNA.
Sequence TCTCTTGCTAACATATTGCTAA registered a sensor-assay potency score (higher = more potent) of -0.697.
In the case of TTCGACAGCAGGTTCCTTCTTC, the sensor-assay potency score (higher = more potent) was 0.393.
TTTTTTCTTATCTTCAGCCTCT yielded a sensor-assay potency score (higher = more potent) of 0.587.
Same read-out and setting: the result for TATCTCTATATCCAGAGCCATC reads -1.97.

For a further assay, the target named is NEIL1. The description is as above. The following applies: shRNA.
TGAGTGACATAGCTCCAGCAGG registered a sensor-assay potency score (higher = more potent) of -1.15.
In turn, TCTTAGGAAGGTCTCTCTTTGC returned a sensor-assay potency score (higher = more potent) of -1.22.
The same measure, in the same setting: the value for TCTGTCCTCAGGACTCAGCTGT was -0.0425; that for TGGGATGTCAGCCTTGACCTTC was -1.09; that for TTCTTTTTGCGGGACTTGCGCC was -1.12.
On the same count and under the same terms, the result for ATGTCAGCCTTGACCTTCCGGG reads -0.984; that for TTGCAGTCCTCTTAGGAAGGTC, -0.51; that for TTTCGTAGCACACTCTCCCTGA, 0.529.
With TATCTTCTGGCTCAGGGTCAGC, the sensor-assay potency score (higher = more potent) is -1.69.
In the case of TACTCCTGCAAGACACAGGGCC, the sensor-assay potency score (higher = more potent) is -0.384.
Turning to TGAACTGCTGGTACTCCTGCAA, the sensor-assay potency score (higher = more potent) was -0.0198.
TTGGTCCTTATCTTCTGGCTCA showed a sensor-assay potency score (higher = more potent) of -0.526.

The next assay deals with NEK11. The description is as above. As to conditions: shRNA.
In the case of TATATGAGCAGCCTCCTTCTGA, the sensor-assay potency score (higher = more potent) is -0.668.
Same read-out and setting: the result for TTAGAAGTCGAGAAACTCCAAA reads -0.797.
The same measure, in the same setting: the value for TACATCAACACTCAGCTGCTGA was -0.0516; that for TTTGTGTCTAGAGAAGTGCAAC was -1.07; that for TTCGCTAGCATTCTGATGCCTT was 0.204.
Sequence TTTTGTTGAAGCACGTATCTTC had a sensor-assay potency score (higher = more potent) of 0.706.
ATGGAGTACATCAACACTCAGC returned a sensor-assay potency score (higher = more potent) of -1.37.
With TTCTCTGGTCTTTCTAACGCTA, the sensor-assay potency score (higher = more potent) is -0.53.
In the case of TTTTCTGTACTTCTGACAGTGC, the sensor-assay potency score (higher = more potent) is -0.562.
The same measure, in the same setting: the value for TAAGTCTCGATGAAGTATCCTC was -0.275; that for TTCCTGAATTTTATCGTCCAGA was -0.793; that for TTAGGTTCTGTAGCTGCTCATC was -0.837.

The next assay concerns the target NEK7. The description is as above. As to conditions: shRNA.
As for TTAGCTGGTTTTATATCTCTAT, the sensor-assay potency score (higher = more potent) was -0.684.
In the case of TCTCATATAGTAGACAGCCAAG, the sensor-assay potency score (higher = more potent) was -1.88.
Turning to TTTTCATGTATTCTCTCTGGAG, the sensor-assay potency score (higher = more potent) was -0.779.
For the sequence TCTATCTTCTTACACAGTGAGT, the sensor-assay potency score (higher = more potent) was -1.04.
In the case of TAGGTCGCCAGCATCTGCTAGT, the sensor-assay potency score (higher = more potent) is -0.288.
The sequence TTGAGCTGAAAAACCGGCCAAG returned a sensor-assay potency score (higher = more potent) of -1.05.
As for TATATCTCTATGCATGACTCTT, the sensor-assay potency score (higher = more potent) was -0.469.
In turn, TAAACATAGGTGACGTCTGGTC had a sensor-assay potency score (higher = more potent) of -1.09.
The same measure, in the same setting: the value for TAGTTCATTATCTTCAATGAAT was -1.2.
TAAACTTCACTAAATTGTCCGC displayed a sensor-assay potency score (higher = more potent) of -0.329.
As to TAATGAACACATTAGCTGGTTT, the sensor-assay potency score (higher = more potent) is -0.362.
TTAAAATGCTTGATCATTCTGG returned a sensor-assay potency score (higher = more potent) of 0.745.
Also: reference of the scale not given here.
